The values below come from PubChem BioAssay (NCI).

Among the test systems are SN12C renal; UO-31 renal; TK-10 renal; CAKI-1 renal; A498 renal; MOLT-4 leukemia; CCRF-CEM leukemia; SR leukemia; ACHN renal.
What all share (test): NCI-60 one-dose screen, 48 h (100 = growth as untreated, 0 = no growth, -100 = all killed)
Holding throughout (settings): 10 µM

Each structure is given as a SMILES string. About 83,000 compounds went through this panel and 20% of them were active in at least one assay; those are over-represented in the sample as a whole.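 Percent growth is the endpoint: 0 to 100 indicates growth inhibition (40 means 60% inhibition), 0 means no net growth, and negative values indicate cell death.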 Values without a mark were called inactive. Active and inactive are the calls of the source. The calls were made as follows: active = growth percent below 10; inactive = the rest.

`O=C(O)c1ccc(P(=O)(O)O)c([N+](=O)[O-])c1`: the growth in the test with SN12C renal was 101%; in the test on UO-31 renal, 86%; with TK-10 renal, 108%; in the test on CAKI-1 renal, 94.7%; with A498 renal, 93.9%; with MOLT-4 leukemia, 111%.
With `CCOC1(OCC)OC(c2ccccc2)=C(C#N)C(/C=C\c2ccccc2)C1(OCC)OCC` (stereo not given), the growth was 81.3% in the test on SN12C renal; 74% with UO-31 renal; 97.1% with TK-10 renal; 84.8% in the test on CAKI-1 renal; 83.7% with A498 renal; 79.1% with CCRF-CEM leukemia. Also, the growth in the test on MOLT-4 leukemia is 81.7%; in the test with SR leukemia it was 52.8%.
For `Cc1cc(C)c(NC(=O)c2sc3nc4c(cc3c2N)C(=O)CCC4)c(C)c1`, the growth with UO-31 renal is 56.9%; with TK-10 renal, 44.8%; in the test with ACHN renal, 55.3%; in the test on CAKI-1 renal it was -22.2% (active); in the test on A498 renal it was -7.37% (active); in the test on CCRF-CEM leukemia it was 22.1%. The figures for the growth in the test with MOLT-4 leukemia and in the test on SR leukemia were 43% and 10.5%, respectively.
For the molecule `CCN(CC)CCNC(=O)c1ccc(NC(C)=O)cc1`, the growth with SN12C renal was 94.6%; in the test with UO-31 renal, 98.3%; in the test on TK-10 renal it was 103%; in the test on CAKI-1 renal, 95.2%; with A498 renal, 78.7%; with CCRF-CEM leukemia it was 114%. Moreover, the growth is 107% in the test on MOLT-4 leukemia and 101% with SR leukemia.
On to `CN(CCc1ccccn1)c1ccccc1`, for which the growth was 104% in the test on SN12C renal; 97.9% with UO-31 renal; 104% with TK-10 renal; 102% in the test on ACHN renal; 109% in the test with A498 renal; -0.411% (active) in the test with CCRF-CEM leukemia. Moreover, the growth in the test with MOLT-4 leukemia was 59.9%; with SR leukemia, 87.5%.
Consider `O=C1NC(=O)c2ncccc21`, for which the growth in the test with SN12C renal was 105%; in the test on UO-31 renal, 104%; in the test on ACHN renal it was 110%; with CAKI-1 renal, 96.4%; with A498 renal, 110%; with CCRF-CEM leukemia it was 99.1%. The growth with MOLT-4 leukemia is 106%; in the test with SR leukemia it was 111%.
`CC(=O)c1nc2ccccc2n1CCNC(N)=O`: the growth is 89.6% with SN12C renal; 78.8% in the test on UO-31 renal; 91.3% in the test with ACHN renal; 105% with CAKI-1 renal; 78.8% in the test with A498 renal; 68.3% in the test on CCRF-CEM leukemia. Also, the growth in the test on MOLT-4 leukemia is 77.2%; in the test on SR leukemia it was 43.5%.
With `O=C(Nc1ccc(OS(=O)(=O)c2ccccc2)cc1)C12CC3CC(CC(C3)C1)C2`, the growth with SN12C renal was 63.5%; in the test with UO-31 renal, 44.6%; in the test on TK-10 renal, 68.6%; with CAKI-1 renal it was 54.7%; in the test on A498 renal, 14.4%; in the test with CCRF-CEM leukemia, 40.2%. The growth is 39.5% in the test with MOLT-4 leukemia and 11.2% in the test with SR leukemia.
As to `Nc1nc(-c2ccccc2Cl)cc(-c2ccc(Cl)cc2Cl)n1`, the growth in the test with SN12C renal is 79.6%; in the test on UO-31 renal it was 62.5%; with ACHN renal, 86%; in the test with CAKI-1 renal it was 68%; in the test with A498 renal, 53.7%; in the test on CCRF-CEM leukemia, 57.5%. Also, the growth is 52.6% in the test on MOLT-4 leukemia and 25.4% in the test with SR leukemia.
Regarding `COc1cc2c(cc1OCCCN1CCN(c3ncnc4ccccc34)CC1)N=CC1CCCN1C2=O` (stereo not given), the growth was 3.4% (active) in the test on SN12C renal; -7.43% (active) in the test on TK-10 renal; 2.77% (active) in the test on ACHN renal; -12.1% (active) with CAKI-1 renal; -45.8% (active) in the test on CCRF-CEM leukemia; -44.3% (active) with MOLT-4 leukemia. Moreover, the growth in the test with SR leukemia was -43.4% (active).
On to `N#CCCN1C/C(=C/c2ccc(Br)cc2)C(=O)/C(=C/c2ccc(Br)cc2)C1`, for which the growth in the test with SN12C renal is -51.2% (active); in the test with UO-31 renal, -91.3% (active); in the test on TK-10 renal, -29.1% (active); with CAKI-1 renal, -7.84% (active); with A498 renal it was -39.7% (active); in the test with CCRF-CEM leukemia it was -5.67% (active). The growth was 2.26% (active) in the test on MOLT-4 leukemia and -17.3% (active) in the test with SR leukemia.
As to `CSc1nc(=O)n(Cc2ccc(Cl)cc2)c(=O)[nH]1`, the growth is 107% in the test with SN12C renal; 112% in the test on UO-31 renal; 103% in the test on ACHN renal; 112% in the test with CAKI-1 renal; 103% in the test on A498 renal; 100% in the test on CCRF-CEM leukemia. Moreover, the growth was 105% in the test on MOLT-4 leukemia and 95.5% in the test with SR leukemia.
As for `O=C(Nc1cccc(-n2cc(-c3ccncc3)c(-c3ccc(O)c(Cl)c3)n2)c1)c1ccc(Cl)c(Cl)c1`, the growth in the test on SN12C renal was 70.9%; in the test with UO-31 renal, 36.3%; in the test on TK-10 renal, 104%; in the test on CAKI-1 renal, 13%; in the test with A498 renal, 74.6%; in the test on CCRF-CEM leukemia, 33%. Besides, the growth with MOLT-4 leukemia is 45.8%; in the test with SR leukemia it was 15.1%.
In the case of `O=C(Nc1cccc(-n2cc(-c3ccncc3)c(-c3cc(O)cc(Cl)c3)n2)c1)Nc1ccc(Cl)c(C(F)(F)F)c1`, the growth in the test on SN12C renal was 34.6%; in the test on UO-31 renal, 18.5%; with TK-10 renal, 25.9%; in the test with CAKI-1 renal, 29.1%; with A498 renal, 21.5%; in the test on MOLT-4 leukemia it was -18% (active). For the same molecule, the growth in the test on SR leukemia was -30.6% (active).
Consider `COc1cc(-c2cc(/C=C/C(=O)c3ccc(Cl)c(Cl)c3)[nH]n2)cc(OC)c1OC`, for which the growth with SN12C renal is 64.3%; in the test with UO-31 renal it was 54.1%; in the test with ACHN renal, 81.5%; in the test with CAKI-1 renal, 82.9%; in the test on A498 renal, 70.6%; with CCRF-CEM leukemia, 3% (active). Besides, the growth was 54.4% with MOLT-4 leukemia and -6.68% (active) with SR leukemia.
Turning to `COc1cc(-c2cc(/C=C/C(=O)c3ccc4c(c3)OCO4)[nH]n2)cc(OC)c1OC`, the growth was 63.9% with SN12C renal; 38.7% with UO-31 renal; 59.7% with CAKI-1 renal; 73.7% with A498 renal; 0.141% (active) in the test on CCRF-CEM leukemia; 52.7% in the test on MOLT-4 leukemia. Besides, the growth in the test with SR leukemia is -15.1% (active).
Take `CCCCCCCC(C)NCCO` (stereo not given): the growth was 112% in the test with SN12C renal; 80.8% in the test on UO-31 renal; 105% in the test on TK-10 renal; 97.1% with CAKI-1 renal; 104% in the test on A498 renal; 99.6% with MOLT-4 leukemia. Further, the growth in the test on SR leukemia was 108%.
On to `O=[N+]([O-])c1ccc(N/N=C/c2cccc3ccccc23)nc1`, for which the growth in the test with SN12C renal was 103%; with UO-31 renal, 86.9%; in the test on TK-10 renal it was 100%; with A498 renal, 106%; in the test on CCRF-CEM leukemia, 14.9%; in the test on MOLT-4 leukemia, 57.3%. Besides, in the test with SR leukemia, the growth was 79.4%.
With `C=C1c2c(C)nn(-c3ccc(OC)cc3)c2N(C)C23C[C@@H]1C1(C)c4c(C)nn(-c5ccc(OC)cc5)c4N(C)C(C)(C[C@H]12)C3` (stereo not given in full), the growth is 23.8% in the test on SN12C renal; 16.2% in the test with UO-31 renal; 33.8% with ACHN renal; 2.18% (active) in the test on CAKI-1 renal; 40.2% in the test with A498 renal; 21.7% in the test on CCRF-CEM leukemia. Also, the growth with MOLT-4 leukemia was 14.9%; in the test with SR leukemia, 3.27% (active).
As to `CC(=O)c1nc2ccccc2n1CCN1CCN(C)CC1`, the growth was 46.7% in the test with SN12C renal; 53.1% with UO-31 renal; 78% in the test with ACHN renal; 94.1% with CAKI-1 renal; 36.6% in the test on A498 renal; 3.66% (active) with CCRF-CEM leukemia. Further, the figures for the growth in the test on MOLT-4 leukemia and in the test with SR leukemia were 49.9% and 6.52% (active), respectively.
In the case of `Clc1ccc(Nc2ccnc(NCCCNc3ccnc4cc(Cl)ccc34)n2)cc1`, the growth is -51.6% (active) in the test with SN12C renal; -46.2% (active) in the test with UO-31 renal; -82.9% (active) with TK-10 renal; -71.5% (active) in the test on CAKI-1 renal; -4.52% (active) with A498 renal; -31.5% (active) in the test on MOLT-4 leukemia. For the same molecule, the growth with SR leukemia was -55.5% (active).
Consider `Cn1c(N)c(N=Nc2ccc(S(=O)(=O)Nc3nccs3)cc2)c(=O)n(C)c1=O`, for which the growth is 97% with SN12C renal; 68.6% in the test with UO-31 renal; 98.7% in the test on TK-10 renal; 95.4% in the test with CAKI-1 renal; 96.9% in the test on A498 renal; 95.8% in the test with CCRF-CEM leukemia. Besides, the growth with MOLT-4 leukemia is 92.6%; in the test with SR leukemia, 95.2%.
In the case of `CSc1nc(=O)n(Cc2ccc(F)cc2)c(=O)n1Cc1ccc(C)cc1`, the growth with SN12C renal is 96.3%; in the test with UO-31 renal it was 80.1%; in the test on ACHN renal, 101%; in the test on CAKI-1 renal it was 84.9%; in the test with A498 renal, 106%; in the test with CCRF-CEM leukemia, 98.5%. The growth with MOLT-4 leukemia was 92.4%; in the test on SR leukemia, 84.4%.
Regarding `COc1cc(CNCCCCCCN2C(=O)c3cccc4cccc(c34)C2=O)ccc1O`, the growth in the test with SN12C renal was 70.5%; with UO-31 renal it was 23.8%; with TK-10 renal, 85.4%; in the test on ACHN renal, 63.7%; with CCRF-CEM leukemia it was 45.4%; in the test with MOLT-4 leukemia, 49.2%. In the test on SR leukemia, the growth is 0.634% (active).
On to `COc1ccc(-c2nn(-c3cccc(NC(=O)Nc4cc(C(F)(F)F)cc(C(F)(F)F)c4)c3)cc2-c2ccncc2)cc1Cl`, for which the growth in the test with SN12C renal was 18.9%; in the test with UO-31 renal, -11.6% (active); in the test on TK-10 renal, 11.8%; in the test on CAKI-1 renal, -12.3% (active); with A498 renal, -16.5% (active); in the test with CCRF-CEM leukemia, -17.8% (active). For the same molecule, the growth is -15.3% (active) in the test on MOLT-4 leukemia and -19.6% (active) in the test with SR leukemia.
For the molecule `COc1ccc(C(=O)/C=C/c2cc(-c3cc(OC)c(OC)c(OC)c3)n[nH]2)cc1`, the growth in the test on SN12C renal is 25.1%; in the test on UO-31 renal it was 5.28% (active); with ACHN renal it was 58.6%; in the test with CAKI-1 renal, 4.76% (active); in the test with A498 renal, 62.2%; in the test on CCRF-CEM leukemia it was -35.9% (active). The growth in the test on MOLT-4 leukemia is 3.23% (active); with SR leukemia, -39.7% (active).
As for `COc1ccc(-c2nc(-c3nc4ccc(OC)cc4[nH]3)cc3c2[nH]c2ccccc23)cc1`, the growth in the test on SN12C renal is 20.7%; in the test with UO-31 renal it was 8.19% (active); in the test with ACHN renal it was 31.9%; in the test on CAKI-1 renal it was 0.0135% (active); in the test with A498 renal, 46.3%; in the test with CCRF-CEM leukemia, 11%. For the same molecule, the growth was 47.3% in the test on MOLT-4 leukemia and 33.6% in the test on SR leukemia.
In the case of `C#Cc1ccc(-n2c(/C=C/c3ccc(O)c(OC)c3)nc3ncccc3c2=O)cc1`, the growth with SN12C renal is 98.4%; with UO-31 renal, 73.9%; in the test with TK-10 renal it was 139%; with CAKI-1 renal, 96%; in the test with A498 renal, 94%; in the test with CCRF-CEM leukemia, 91.4%. Also, the growth is 86.1% in the test with MOLT-4 leukemia and 80.9% with SR leukemia.
